The full data set covers some 8,800 targets. This sample favours those with a hit. About 0.5% of all pairs of compound and target were hits. Unmarked numbers belong to inactive results.

UniProt O95674, sequence (O95674 whole entry, looked up): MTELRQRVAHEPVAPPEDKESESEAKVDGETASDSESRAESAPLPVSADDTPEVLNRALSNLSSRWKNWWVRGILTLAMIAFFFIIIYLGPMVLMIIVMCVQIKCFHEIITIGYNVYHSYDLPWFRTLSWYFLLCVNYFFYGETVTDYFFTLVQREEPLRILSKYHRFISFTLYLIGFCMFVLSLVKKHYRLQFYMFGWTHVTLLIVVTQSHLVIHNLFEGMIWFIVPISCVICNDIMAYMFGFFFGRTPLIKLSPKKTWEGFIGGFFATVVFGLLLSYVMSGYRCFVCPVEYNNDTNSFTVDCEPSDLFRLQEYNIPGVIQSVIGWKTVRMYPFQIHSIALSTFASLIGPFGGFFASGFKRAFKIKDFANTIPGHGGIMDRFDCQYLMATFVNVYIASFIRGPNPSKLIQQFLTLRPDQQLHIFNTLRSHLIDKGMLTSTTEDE
UniProt Q8N4Q1, sequence (Q8N4Q1 whole entry, looked up): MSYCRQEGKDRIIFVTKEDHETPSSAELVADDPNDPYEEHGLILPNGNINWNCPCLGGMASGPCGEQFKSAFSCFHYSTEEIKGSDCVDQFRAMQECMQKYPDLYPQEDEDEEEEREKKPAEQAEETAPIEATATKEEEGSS
UniProt Q9H3Q1, sequence (Q9H3Q1 whole entry, looked up): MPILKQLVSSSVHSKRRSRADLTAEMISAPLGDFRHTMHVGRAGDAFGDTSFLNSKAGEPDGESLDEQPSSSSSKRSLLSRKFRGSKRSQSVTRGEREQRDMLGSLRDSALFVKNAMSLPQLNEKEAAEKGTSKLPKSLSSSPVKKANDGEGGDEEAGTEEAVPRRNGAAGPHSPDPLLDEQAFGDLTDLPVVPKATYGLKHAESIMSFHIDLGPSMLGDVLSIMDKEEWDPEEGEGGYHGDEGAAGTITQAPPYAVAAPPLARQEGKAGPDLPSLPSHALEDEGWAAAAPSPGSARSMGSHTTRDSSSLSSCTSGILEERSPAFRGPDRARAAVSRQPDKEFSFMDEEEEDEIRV
UniProt Q9UL45, sequence (Q9UL45 whole entry, looked up): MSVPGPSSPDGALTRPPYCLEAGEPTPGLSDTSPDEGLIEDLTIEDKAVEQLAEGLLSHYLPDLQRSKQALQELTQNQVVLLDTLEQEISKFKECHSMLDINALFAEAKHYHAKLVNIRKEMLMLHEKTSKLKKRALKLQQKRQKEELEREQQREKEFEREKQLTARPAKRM
UniProt P21127, sequence (P21127 whole entry, looked up): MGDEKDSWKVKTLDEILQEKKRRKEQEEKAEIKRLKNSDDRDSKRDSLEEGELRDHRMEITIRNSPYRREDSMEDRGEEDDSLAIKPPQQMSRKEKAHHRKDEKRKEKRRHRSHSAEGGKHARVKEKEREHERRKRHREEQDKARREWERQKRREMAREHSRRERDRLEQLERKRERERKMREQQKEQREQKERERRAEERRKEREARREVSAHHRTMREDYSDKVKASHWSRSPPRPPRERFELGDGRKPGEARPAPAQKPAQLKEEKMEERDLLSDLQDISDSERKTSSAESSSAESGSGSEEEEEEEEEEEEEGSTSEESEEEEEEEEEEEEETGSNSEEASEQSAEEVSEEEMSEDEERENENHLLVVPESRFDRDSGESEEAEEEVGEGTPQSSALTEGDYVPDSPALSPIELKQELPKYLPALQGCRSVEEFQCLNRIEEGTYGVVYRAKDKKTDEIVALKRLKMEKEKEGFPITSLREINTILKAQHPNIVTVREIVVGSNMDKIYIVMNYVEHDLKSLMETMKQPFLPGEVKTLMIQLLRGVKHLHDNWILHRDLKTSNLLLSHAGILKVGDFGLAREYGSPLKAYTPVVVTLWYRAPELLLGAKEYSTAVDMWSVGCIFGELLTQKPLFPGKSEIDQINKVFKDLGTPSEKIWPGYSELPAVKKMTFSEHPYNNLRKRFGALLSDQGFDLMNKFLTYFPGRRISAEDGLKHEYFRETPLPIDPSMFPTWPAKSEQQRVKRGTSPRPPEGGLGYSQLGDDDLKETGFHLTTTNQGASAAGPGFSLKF
UniProt O95352, sequence (O95352 whole entry, looked up): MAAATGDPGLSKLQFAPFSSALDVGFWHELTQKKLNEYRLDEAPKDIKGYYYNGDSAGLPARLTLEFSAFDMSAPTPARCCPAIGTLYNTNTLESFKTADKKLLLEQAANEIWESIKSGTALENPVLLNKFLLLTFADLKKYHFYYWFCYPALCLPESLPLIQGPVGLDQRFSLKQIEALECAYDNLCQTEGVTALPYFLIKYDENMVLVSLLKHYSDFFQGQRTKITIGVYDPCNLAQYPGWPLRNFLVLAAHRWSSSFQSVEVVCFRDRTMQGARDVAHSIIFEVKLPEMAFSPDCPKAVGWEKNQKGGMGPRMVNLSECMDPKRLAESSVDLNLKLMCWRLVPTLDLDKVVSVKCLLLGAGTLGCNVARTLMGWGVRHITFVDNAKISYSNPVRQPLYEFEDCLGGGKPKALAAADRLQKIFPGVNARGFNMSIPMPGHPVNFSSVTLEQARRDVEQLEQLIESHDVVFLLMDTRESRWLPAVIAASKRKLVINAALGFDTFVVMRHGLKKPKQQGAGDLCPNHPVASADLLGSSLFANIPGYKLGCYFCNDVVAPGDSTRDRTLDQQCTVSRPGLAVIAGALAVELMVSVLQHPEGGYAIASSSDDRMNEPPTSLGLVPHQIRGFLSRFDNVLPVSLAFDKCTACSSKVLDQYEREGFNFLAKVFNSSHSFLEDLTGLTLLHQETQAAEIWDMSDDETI
UniProt P42574, sequence (P42574 whole entry, looked up): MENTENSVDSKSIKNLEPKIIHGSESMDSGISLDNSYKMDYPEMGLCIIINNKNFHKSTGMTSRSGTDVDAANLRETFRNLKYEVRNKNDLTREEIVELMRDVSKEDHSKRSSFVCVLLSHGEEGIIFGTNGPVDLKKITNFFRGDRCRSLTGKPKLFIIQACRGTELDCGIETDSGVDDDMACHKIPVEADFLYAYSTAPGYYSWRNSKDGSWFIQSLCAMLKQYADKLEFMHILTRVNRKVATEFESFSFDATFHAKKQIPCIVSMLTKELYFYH
UniProt O95067, sequence (O95067 whole entry, looked up): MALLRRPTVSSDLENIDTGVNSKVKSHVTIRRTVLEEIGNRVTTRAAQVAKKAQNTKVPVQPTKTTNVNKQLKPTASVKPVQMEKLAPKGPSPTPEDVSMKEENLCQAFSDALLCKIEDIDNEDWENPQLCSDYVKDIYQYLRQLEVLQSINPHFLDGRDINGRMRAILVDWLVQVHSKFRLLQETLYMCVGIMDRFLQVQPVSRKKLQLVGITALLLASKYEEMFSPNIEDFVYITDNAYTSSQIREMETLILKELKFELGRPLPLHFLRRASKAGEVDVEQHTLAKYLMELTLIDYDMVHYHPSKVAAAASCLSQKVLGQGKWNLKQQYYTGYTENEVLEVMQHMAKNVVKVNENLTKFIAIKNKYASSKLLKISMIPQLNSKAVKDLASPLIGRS
UniProt P50750, sequence (P50750 whole entry, looked up): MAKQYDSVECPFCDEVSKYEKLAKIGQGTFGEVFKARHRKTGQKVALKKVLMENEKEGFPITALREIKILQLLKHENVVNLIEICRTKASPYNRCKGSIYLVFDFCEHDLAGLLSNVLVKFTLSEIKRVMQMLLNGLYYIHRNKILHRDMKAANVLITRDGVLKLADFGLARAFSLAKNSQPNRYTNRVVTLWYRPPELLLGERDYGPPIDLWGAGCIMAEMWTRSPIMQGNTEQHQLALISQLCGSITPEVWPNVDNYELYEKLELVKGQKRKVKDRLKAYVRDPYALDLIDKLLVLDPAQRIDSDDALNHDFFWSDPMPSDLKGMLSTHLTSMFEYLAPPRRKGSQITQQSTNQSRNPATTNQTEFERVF
UniProt Q86YS7, sequence (Q86YS7 whole entry, looked up): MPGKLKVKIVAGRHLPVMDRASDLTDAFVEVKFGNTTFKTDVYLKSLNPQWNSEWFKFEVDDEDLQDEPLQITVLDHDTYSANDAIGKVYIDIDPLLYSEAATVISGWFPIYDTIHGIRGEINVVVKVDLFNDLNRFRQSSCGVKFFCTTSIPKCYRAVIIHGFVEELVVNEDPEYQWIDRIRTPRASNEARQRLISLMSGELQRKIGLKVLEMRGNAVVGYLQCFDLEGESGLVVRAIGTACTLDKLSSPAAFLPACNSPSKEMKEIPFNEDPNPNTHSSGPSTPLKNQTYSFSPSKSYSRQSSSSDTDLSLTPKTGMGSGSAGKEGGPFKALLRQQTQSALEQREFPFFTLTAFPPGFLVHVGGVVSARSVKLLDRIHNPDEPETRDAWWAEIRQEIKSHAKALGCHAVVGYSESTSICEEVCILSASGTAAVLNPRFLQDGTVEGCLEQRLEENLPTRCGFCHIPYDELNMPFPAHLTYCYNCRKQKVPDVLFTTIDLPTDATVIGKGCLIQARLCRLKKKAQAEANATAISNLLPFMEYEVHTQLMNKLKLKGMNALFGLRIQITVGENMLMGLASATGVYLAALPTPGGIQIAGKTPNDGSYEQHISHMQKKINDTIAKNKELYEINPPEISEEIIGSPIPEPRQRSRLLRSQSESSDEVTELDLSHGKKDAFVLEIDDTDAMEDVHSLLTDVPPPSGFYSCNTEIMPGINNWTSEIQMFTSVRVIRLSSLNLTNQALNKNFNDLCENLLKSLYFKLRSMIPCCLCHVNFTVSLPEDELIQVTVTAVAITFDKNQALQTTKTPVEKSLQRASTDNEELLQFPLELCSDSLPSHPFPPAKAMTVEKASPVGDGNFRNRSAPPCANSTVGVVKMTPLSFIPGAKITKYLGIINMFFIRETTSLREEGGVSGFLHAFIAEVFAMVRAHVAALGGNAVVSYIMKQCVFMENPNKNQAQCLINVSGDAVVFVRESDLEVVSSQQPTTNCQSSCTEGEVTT
UniProt Q15834, sequence (Q15834 whole entry, looked up): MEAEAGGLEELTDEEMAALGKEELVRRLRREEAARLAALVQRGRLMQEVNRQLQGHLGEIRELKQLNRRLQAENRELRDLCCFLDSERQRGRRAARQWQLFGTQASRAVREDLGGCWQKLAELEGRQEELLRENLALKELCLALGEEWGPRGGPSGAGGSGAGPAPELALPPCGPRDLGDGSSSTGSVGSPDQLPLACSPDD

Compound in the experiment: C[C@H](C1=CC=C(C=C1)C(=O)NC2=C3C=CNC3=NC=C2)N
Put plainly: log2 fold change, soluble protein after heating vs DMSO (PISA); higher = thermal stabilisation; K562 lysate, 10 uM; active = over 0.2 and 3.5 SD of the protein, either way, in both replicates (recomputed). In a few lines:
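A 30 min treatment with 10 μM compound was applied to crude K562 extract at 1 mg/mL protein in PBS pH 7.4 with 1 mM MgCl2. Heating for 3 min spanned 48°C-58°C, after which aliquots were pooled, adjusted to 0.5% NP-40 at 4°C and spun at 21,000xg for 90 min. TMTpro 16plex LC-MS/MS of the supernatant, with channel sums equalised, gave values recorded as log-two fold change in thermal stability against solvent controls, from duplicates.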
Regarding AURKAIP1 (UniProt Q9NWT8), the log2 fold change was -0.017.

For the target CDC42BPA isoform 6 (UniProt Q5VT25), the log2 fold change is 0.024.

Regarding BMS1 (UniProt Q14692), the log2 fold change was -0.018.

Turning to ATP9B (UniProt O43861), the log2 fold change was -0.181.

Regarding BUD23 isoform 3 (UniProt O43709), the log2 fold change was -0.305 (active).

As for ATXN2 (UniProt F8WB05), the log2 fold change was 0.087.

ATP11A (UniProt P98196): the log2 fold change was -0.108.

On to C8orf37 (UniProt Q96NL8), for which the log2 fold change is -0.559 (active).

As to CELF2 isoform 3 (UniProt O95319), the log2 fold change is 0.104.

Consider CDS2 (UniProt O95674), for which the log2 fold change is -0.029.

CAMLG (UniProt P49069): the log2 fold change is 0.179.

As to CAPNS1 (UniProt P04632), the log2 fold change is -0.21.

C12orf45 (UniProt Q8N5I9): the log2 fold change was -0.269 (active).

For CDK9 isoform 2 (UniProt P50750), the log2 fold change is 0.066.

As for CCPG1 isoform 5 (UniProt Q9ULG6), the log2 fold change is -0.036.

With CELF1 isoform 4 (UniProt Q92879), the log2 fold change was 0.021.

Turning to CDC42EP4 (UniProt Q9H3Q1), the log2 fold change is -0.047.

As for BLOC1S6 (UniProt Q9UL45), the log2 fold change was 0.048.

Regarding CCNB2 (UniProt O95067), the log2 fold change was -0.016.

On to CASP3 (UniProt P42574), for which the log2 fold change is 0.249 (active).

Turning to CHAC2 (UniProt Q8WUX2), the log2 fold change is 0.57 (active).

With CBX5 (UniProt P45973), the log2 fold change is -0.187.

For ATG7 (UniProt O95352), the log2 fold change was -0.037.

In the case of CHAF1A (UniProt Q13111), the log2 fold change is -0.054.

In the case of C9orf72 (UniProt Q96LT7), the log2 fold change is -0.075.

Regarding ATRIP (UniProt Q8WXE1), the log2 fold change was -0.034.

As to CAMK2G isoform 8 (UniProt Q13555), the log2 fold change is -0.053.

For the target CCT6A (UniProt P40227), the log2 fold change is 0.009.

On to C2CD5 isoform 3 (UniProt Q86YS7), for which the log2 fold change was -0.26 (active).

Turning to CHCHD4 isoform 2 (UniProt Q8N4Q1), the log2 fold change was -0.316.

Consider C19orf54 (UniProt Q5BKX5), for which the log2 fold change is -0.011.

BPHL (UniProt Q86WA6): the log2 fold change is 0.051.

On to CCNB1 (UniProt P14635), for which the log2 fold change was -0.019.

As for CDK11B (UniProt P21127), the log2 fold change is -0.012.

Regarding C3 (UniProt P01024), the log2 fold change is -0.095.

In the case of CASC4 (UniProt Q6P4E1), the log2 fold change is -0.088.

Consider BRD2 isoform 2 (UniProt P25440), for which the log2 fold change is 0.128.

On to CDAN1 (UniProt Q8IWY9), for which the log2 fold change is 0.

In the case of CCDC85B (UniProt Q15834), the log2 fold change was -0.016.

For CARS isoform 3 (UniProt P49589), the log2 fold change was 0.003.

Source of the values: the supplement of paper PMC10849652.
